Measured values as given in PubChem BioAssay.
Results filed as inconclusive are left out. Activity calls are given as the source filed them.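 How the source made its calls, unless noted: active means normalized viability below 100% at a tested concentration; inactive means the rest.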

Experiments:
[1] = viability loss in pontine glioma line – cell-based, SU-DIPG-XVII, MIPE5.0, CellTiter-Glo, qHTS, dose response (AID 1347060; cut-off not given, nearly all actives have AC50 up to about 26 µM;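 on AC50: cells exposed to compound for 48 hours before viability readout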); conditions: CellTiter-Glo ATP luminescence
[2] = viability loss in pontine glioma line – cell-based, SU-DIPG-XIII, MIPE4.0, CellTiter-Glo, qHTS, dose response (AID 1347061; cut-off not given, nearly all actives have AC50 up to about 37 µM;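 further: cells exposed to compound for 48 hours before readout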); conditions: CellTiter-Glo ATP luminescence
[3] = viability loss in pontine glioma line – cell-based, JHH-DIPG-1, MIPE4.0, CellTiter-Glo, qHTS, dose response (AID 1347062; cut-off not given, nearly all actives have AC50 up to about 27 µM;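 on AC50: cells exposed to compound for two days before readout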); conditions: JHH-DIPG-1 viability, CellTiter-Glo ATP luminescence
[4] = viability loss in pontine glioma line – cell-based, SU-DIPG-IV, MIPE4.0, CellTiter-Glo, qHTS, dose response (AID 1347063; cut-off not given, nearly all actives have AC50 up to about 30 µM;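 further: compound exposure lasted 48 hours before the viability readout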); conditions: CellTiter-Glo ATP luminescence
[5] = viability loss in pontine glioma line – cell-based, SU-DIPG-XIII, MIPE5.0, CellTiter-Glo, qHTS, dose response (AID 1347064; cut-off not given, nearly all actives have AC50 up to about 23 µM;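 on AC50: cells exposed to compound for 48 hours before the viability read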); conditions: CellTiter-Glo ATP luminescence
[6] = viability loss in pontine glioma line – cell-based, SU-DIPG-XXV, MIPE5.0, CellTiter-Glo, qHTS, dose response (AID 1347065; cut-off not given, nearly all actives have AC50 up to about 26 µM;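 further: cells exposed to compound for 48 hours before ATP readout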); conditions: CellTiter-Glo ATP luminescence
[7] = growth inhibition of DIPG cells – cell-based, MIPE4.0 library, CellTiter-Glo luminescence, qHTS (AID 1347066; cut-off not given, nearly all actives have AC50 up to about 30 µM;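 further: cells exposed to compound for 48 hours before readout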); conditions: SU-DIPG-VI viability, CellTiter-Glo ATP luminescence
[8] = JHH-DIPG-1 glioma cell viability, MIPE5.0 library, CellTiter-Glo luminescence, qHTS (AID 1347067; cut-off not given, nearly all actives have AC50 up to about 26 µM;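 further: cells exposed to compound for 48 hours before readout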); conditions: JHH-DIPG-1 glioma viability, CellTiter-Glo ATP luminescence
[9] = growth inhibition of DIPG cells – cell-based, MIPE5.0 library, qHTS (AID 1347068; cut-off not given, nearly all actives have IC50 up to about 30 µM;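 on IC50: cells exposed to compound for 48 hours before viability readout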); conditions: SU-DIPG-XXV viability
[10] = viability loss with induced miR-34 in A549 – imaging, A549 dox-inducible miR-34, nuclei and caspase counts, primary screen (AID 1347080;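 active means compounds whose cell count with miR-34 switched on is under 0.7 times the count with it off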); conditions: A549 miR-34 inducible, Hoechst nuclei count, 48 h
[11] = MELAS cybrid and Rieske KO viability enhancers – cell-based, MELAS cybrids, Rieske KO mouse fibroblasts, CellTiter-Glo, primary screen (AID 1508586;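 active means mean z-score across replicates of 1.96 or higher in either the MELAS or the Rieske mutant cell line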;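 further: z relative to plate mean and SD of compound and empty wells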); conditions: low glucose
[12] = drug combination growth inhibition, ovarian cancer – cell-based, oncology-focused library, rucaparib conditional, profiling panel (AID 1508598); conditions: patient-derived ovarian cancer cells, CellTiter-Glo viability, 144 h, stronger effect = lower value
[13] = compounds altering HSF1 focus formation in cells – imaging, Selleck Cancer Library (AID 1347162; in the data active means plate-normalised HSF1 focus index below about 0.46); conditions: human cells, HSF1 nuclear foci imaging, at 10 µM; SSMD: measured here: HSF1 foci SSMD mean; cell count: measured here: cell number; plate-normalised HSF1 focus index: stronger effect = lower value
[14] = stronger effect = lower value, cell number ratio, induced over uninduced
[15] = measured here: relative caspase fold change +Dox/-Dox
[16] = measured here: total cells with miR-34 induction, stronger effect = lower value
[17] = measured here: total cells without miR-34 induction
[18] = MELAS cybrid survival, CellTiter-Glo 48 h, stronger effect = higher value
[19] = Rieske KO mouse fibroblast survival, CellTiter-Glo 72 h
[20] = at 0.000305 µM, OCI-C5x cells, with rucaparib 10 µM, 100% = cells with rucaparib alone
[21] = at 0.000305 µM, OCI-C5x cells, without rucaparib
[22] = at 0.000305 µM, OCI-P5x cells, with rucaparib 20 µM, 100% = cells with rucaparib alone
[23] = at 0.000305 µM, OCI-P5x cells, without rucaparib
[24] = at 0.00122 µM, OCI-C5x cells, with rucaparib 10 µM, 100% = cells with rucaparib alone
[25] = at 0.00122 µM, OCI-C5x cells, without rucaparib
[26] = at 0.00122 µM, OCI-P5x cells, with rucaparib 20 µM, 100% = cells with rucaparib alone
[27] = at 0.00122 µM, OCI-P5x cells, without rucaparib
[28] = at 0.00488 µM, OCI-C5x cells, with rucaparib 10 µM, 100% = cells with rucaparib alone
[29] = at 0.00488 µM, OCI-C5x cells, without rucaparib
[30] = at 0.00488 µM, OCI-P5x cells, with rucaparib 20 µM, 100% = cells with rucaparib alone
[31] = at 0.00488 µM, OCI-P5x cells, without rucaparib
[32] = at 0.0195 µM, OCI-C5x cells, with rucaparib 10 µM, 100% = cells with rucaparib alone
[33] = at 0.0195 µM, OCI-C5x cells, without rucaparib
[34] = at 0.0195 µM, OCI-P5x cells, with rucaparib 20 µM, 100% = cells with rucaparib alone
[35] = at 0.0195 µM, OCI-P5x cells, without rucaparib
[36] = at 0.0781 µM, OCI-C5x cells, with rucaparib 10 µM, 100% = cells with rucaparib alone
[37] = at 0.0781 µM, OCI-C5x cells, without rucaparib
[38] = at 0.0781 µM, OCI-P5x cells, with rucaparib 20 µM, 100% = cells with rucaparib alone
[39] = at 0.0781 µM, OCI-P5x cells, without rucaparib
[40] = at 0.313 µM, OCI-C5x cells, with rucaparib 10 µM, 100% = cells with rucaparib alone
[41] = at 0.313 µM, OCI-C5x cells, without rucaparib
[42] = at 0.313 µM, OCI-P5x cells, with rucaparib 20 µM, 100% = cells with rucaparib alone
[43] = at 0.313 µM, OCI-P5x cells, without rucaparib
[44] = at 1.25 µM, OCI-C5x cells, with rucaparib 10 µM, 100% = cells with rucaparib alone
[45] = at 1.25 µM, OCI-C5x cells, without rucaparib
[46] = at 1.25 µM, OCI-P5x cells, with rucaparib 20 µM, 100% = cells with rucaparib alone
[47] = at 1.25 µM, OCI-P5x cells, without rucaparib
[48] = at 5 µM, OCI-C5x cells, with rucaparib 10 µM, 100% = cells with rucaparib alone
[49] = at 5 µM, OCI-C5x cells, without rucaparib
[50] = at 5 µM, OCI-P5x cells, with rucaparib 20 µM, 100% = cells with rucaparib alone
[51] = at 5 µM, OCI-P5x cells, without rucaparib

COc1ccc(-c2cc3c(C)nc(N)nc3n(C3CCC(OCCO)CC3)c2=O)cn1 (stereo not given)
active: AC50 [1] 661 nM | AC50 [2] 418 nM | AC50 [3] 590 nM | AC50 [4] 13.2 nM | AC50 [5] 468 nM | AC50 [6] 235 nM | AC50 [7] 1180 nM | AC50 [8] 934 nM | IC50 [9] 1320 nM
948: cell count [10, 16]
-2.85: z-score [11, 19]
0.958: fold change [10, 15]
inactive: fold change [10, 14] 0.719 | z-score [11, 18] 1.34
1320: cell count [10, 17]

Cc1nc(Nc2n[nH]c3c2CN(C(=O)N[C@H](CN(C)C)c2ccccc2)C3(C)C)c2sccc2n1
active: AC50 [1] 3720 nM | AC50 [2] 10500 nM | AC50 [3] 2090 nM | AC50 [4] 2960 nM | AC50 [5] 1180 nM | AC50 [6] 2090 nM | AC50 [7] 8330 nM | AC50 [8] 2950 nM | IC50 [9] 4170 nM | viability [12, 30] 85.5% | viability [12, 31] 84.6% | viability [12, 33] 66.6% | viability [12, 34] 68.4% | viability [12, 35] 66.2% | viability [12, 36] 90.6% | viability [12, 37] 73.2% | viability [12, 38] 59.9% | viability [12, 39] 60.2% | viability [12, 41] 88% | viability [12, 42] 44.2% | viability [12, 43] 48.5% | viability [12, 44] 85.2% | viability [12, 45] 95.2% | viability [12, 46] 24.7% | viability [12, 47] 39.9% | viability [12, 48] 8.03% | viability [12, 49] 10.2% | viability [12, 50] 8.49% | viability [12, 51] 4.16%
inactive: viability [12, 20] 107% | viability [12, 21] 125% | viability [12, 22] 108% | viability [12, 23] 104% | viability [12, 24] 112% | viability [12, 25] 126% | viability [12, 26] 102% | viability [12, 27] 108% | viability [12, 28] 106% | viability [12, 29] 106% | viability [12, 32] 107% | viability [12, 40] 101%

O=C(NC1CCOCC1)c1ccc(-c2cc(-c3cn[nH]c3-c3ccccn3)ccn2)cc1
0.736: fold change [10, 15]
inactive: outcome [1] | outcome [2] | outcome [3] | outcome [4] | outcome [5] | outcome [6] | outcome [7] | outcome [8] | outcome [9] | fold change [10, 14] 0.83 | z-score [11, 18] -0.384
8800: cell count [10, 16]
0.682: z-score [11, 19]
10600: cell count [10, 17]

Nc1cc(C(F)(F)F)c(-c2cc(N3CCOCC3)nc(N3CCOCC3)n2)cn1
7440: cell count [13]
1500: cell count [10, 16]
1.1: fold change [10, 15]
-2.85: SSMD [13]
1810: cell count [10, 17]
inactive: fold change [10, 14] 0.829 | plate-normalised HSF1 focus index [13] 0.897 | viability [12, 20] 103% | viability [12, 21] 125% | viability [12, 22] 104% | viability [12, 23] 106% | viability [12, 24] 103% | viability [12, 25] 120% | viability [12, 27] 114% | viability [12, 28] 112% | viability [12, 29] 141% | viability [12, 30] 103% | viability [12, 31] 107% | viability [12, 32] 104% | viability [12, 33] 117% | viability [12, 34] 100% | viability [12, 35] 110% | viability [12, 36] 120% | viability [12, 37] 121% | viability [12, 38] 104% | viability [12, 39] 102% | viability [12, 41] 124%
-2.21: z-score [11, 19]
active: AC50 [1] 2950 nM | AC50 [2] 6620 nM | AC50 [3] 2090 nM | AC50 [4] 332 nM | AC50 [5] 2950 nM | AC50 [6] 934 nM | AC50 [7] 1480 nM | AC50 [8] 1480 nM | IC50 [9] 3720 nM | z-score [11, 18] 2.94 | viability [12, 26] 98.2% | viability [12, 40] 93.6% | viability [12, 42] 87.5% | viability [12, 43] 92.9% | viability [12, 44] 71.8% | viability [12, 45] 80.8% | viability [12, 46] 69.7% | viability [12, 47] 51.3% | viability [12, 48] 31.4% | viability [12, 49] 25.1% | viability [12, 50] 26.6% | viability [12, 51] 12.2%

NC(=O)Nc1cc(-c2cccc(F)c2)sc1C(=O)N[C@H]1CCCNC1
active: AC50 [1] 1480 nM | AC50 [2] 20900 nM | AC50 [3] 526 nM | AC50 [4] 5900 nM | AC50 [5] 2090 nM | AC50 [6] 1180 nM | AC50 [7] 18700 nM | AC50 [8] 3320 nM | IC50 [9] 2950 nM | viability [12, 21] 94.3% | viability [12, 22] 76% | viability [12, 23] 79.5% | viability [12, 25] 97.4% | viability [12, 26] 73.7% | viability [12, 27] 86.4% | viability [12, 29] 97.4% | viability [12, 30] 56.6% | viability [12, 31] 87.5% | viability [12, 33] 81.6% | viability [12, 34] 55.1% | viability [12, 35] 90.2% | viability [12, 36] 81.1% | viability [12, 37] 53.1% | viability [12, 38] 44.5% | viability [12, 39] 73.5% | viability [12, 40] 48% | viability [12, 41] 30.6% | viability [12, 42] 26% | viability [12, 43] 21.6% | viability [12, 44] 33.5% | viability [12, 45] 20% | viability [12, 46] 13.7% | viability [12, 47] 9.05% | viability [12, 48] 13% | viability [12, 49] 8.94% | viability [12, 50] 6.86% | viability [12, 51] 3.71%
7360: cell count [13]
inactive: plate-normalised HSF1 focus index [13] 0.95 | viability [12, 20] 130% | viability [12, 24] 134% | viability [12, 28] 117% | viability [12, 32] 108%
-1.43: SSMD [13]
